HT1080 IDH1KD tx – toxicity to HT-1080 IDH1 knockdown cells (counter line); HT-1080 IDH1 knockdown viability, ATP luminescence, 48 h; Potency, µM (doses to about 46.1 µM), without a hit: top-dose activity, negative = toxicity, actives largely listed as cytotoxic; 2% of 360,000 active; AID 686971;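 note: potency is the fitted concentration of half-maximal effect; 0% = DMSO wells and -100% = cell-free medium wells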
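IDH1KD HT-1080 cells, 750/well, RPMI + 5% FBS; compound pinned after 2 h settling; 48 h, 37 °C; CellTiter-Glo luminescence; % activity normalised to DMSO and no-cell wells; curves fitted, classed by r2 and efficacy.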
TDP1 cell noCPT – qHTS for Inhibitors of human tyrosyl-DNA phosphodiesterase 1 (TDP1): qHTS in cells in absence of CPT. DT40 Tdp1-/- hTDP1 cells, no CPT, ATP luminescence, 48 h. Potency, µM (titrated, usually from 46.2 µM), for the others: top-dose activity change, negative = growth inhibition, most hits filed as inhibitors. 15% of 420,000 active. AID 686978, 2013; note: potency is the fitted concentration of half-maximal effect; nearly all actives have a fitted effect of over 55% in size
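A cellular qHTS used chicken DT40 cells lacking endogenous Tdp1 but carrying stably transfected human TDP1. Compounds were applied without camptothecin, and cell growth kinetics were judged by ATP-dependent luminescence after ≥48 hr.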
12-LOX inh – blocks human arachidonate 12S-lipoxygenase; 1.1% of 580,000 active; Potency, µM (titrated, usually from 108 µM), without a hit: at the highest dose activity change, negative = inhibition, actives largely listed as inhibitors; purified 12hLO, xylenol orange hydroperoxide absorbance; note: potency is the fitted concentration of half-maximal effect
Target sequence (P18054 whole entry, looked up): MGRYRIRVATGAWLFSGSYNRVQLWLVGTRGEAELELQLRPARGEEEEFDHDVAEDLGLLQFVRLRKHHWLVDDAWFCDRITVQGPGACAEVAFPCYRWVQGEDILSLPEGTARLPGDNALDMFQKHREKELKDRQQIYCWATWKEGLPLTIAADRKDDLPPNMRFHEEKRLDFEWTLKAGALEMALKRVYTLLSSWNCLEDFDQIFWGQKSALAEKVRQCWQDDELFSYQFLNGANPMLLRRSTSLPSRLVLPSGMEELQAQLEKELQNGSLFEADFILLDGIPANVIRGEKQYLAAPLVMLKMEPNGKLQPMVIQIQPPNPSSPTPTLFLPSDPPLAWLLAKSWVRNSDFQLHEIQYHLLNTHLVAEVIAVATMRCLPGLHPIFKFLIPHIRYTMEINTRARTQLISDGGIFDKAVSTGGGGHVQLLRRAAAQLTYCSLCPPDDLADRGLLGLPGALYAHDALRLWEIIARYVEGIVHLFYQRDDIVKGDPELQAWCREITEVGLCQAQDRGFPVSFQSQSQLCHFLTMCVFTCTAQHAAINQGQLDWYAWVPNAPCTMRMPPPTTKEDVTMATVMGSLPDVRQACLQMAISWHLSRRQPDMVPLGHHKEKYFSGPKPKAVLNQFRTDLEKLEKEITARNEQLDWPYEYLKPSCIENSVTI
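Purified human 12hLO at 150 nM in 25 mM Hepes, 0.01% Triton X-100, pH 7.0, preincubated 15 min at room temperature with compound. Reaction started with 40 uM arachidonic acid, 30 min at room temperature. Hydroperoxide measured by Fe-xylenol orange, 573/405 nm absorbance ratio.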
HT1080NT lethal – kills 2HG-producing HT-1080-NT fibrosarcoma cells | HT-1080-NT fibrosarcoma viability, CellTiter-Glo ATP luminescence, 48 h | Potency, µM (series often up to 46.1 µM), without a hit: at the top dose activity, negative = less viability, usual class: cytotoxic | 1.6% of 360,000 active | AID 686970;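 note: NT is the 2HG producing partner of a matched IDH1 knockdown line; potency is the fitted concentration of half-maximal effect; 0% = DMSO-treated cells and -100% = media-only wells without cells; nearly all actives have a fitted effect of over 55% in size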
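Viability of the 2HG-overproducing fibrosarcoma line after 48 hours of compound exposure at 37 degrees C was determined by luminescence with CellTiter-Glo, and concentration-effect curves were then fitted and categorized.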
IL-1B inflam inh – blocks inflammasome-driven IL-1 beta release | THP-1 LPS/ATP IL-1B secretion, AlphaLISA, 16 h; active compounds read low | activity change, % at 57.5 µM | 4.7% of 360,000 active; in the data active = activity change below about -50%; inconclusive = mostly about -30% to -49%
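THP-1 cells pretreated 1 hr with compounds (up to 57.5 uM final), then stimulated with LPS (250 ng/mL final) plus ATP (1.25 mM final); secreted IL-1B measured by AlphaLISA after 16 hr, decreased signal indicating inhibition.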
TDP1 cell CPT – DT40-hTDP1 cell growth loss with CPT; chicken DT40 Tdp1-/-;hTDP1 cells + 20 nM CPT, ATP luminescence, 48 h; Potency, µM (series often up to 46.2 µM), for inactives: at the top dose activity change, negative = growth inhibition, usual class: inhibitors; 12% of 420,000 active; note: potency is the fitted concentration of half-maximal effect; nearly all actives have a fitted effect of over 55% in size
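Cell growth measured by CellTiter-Glo luminescence after a minimum 48 h, 37 C compound exposure with 20 nM CPT in Tdp1-knockout DT40 cells stably expressing hTDP1, seeded 400/well; qHTS titration format.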
An asterisk follows results filed as active; i = inactive; ? = inconclusive; . = no result shown; [ ] = dose if it differs, or a comment. This is one part of a sample in which hits are shown more often than they occur. Unless noted, calls come from the whole dose curve; as a rule, active = well fitted curve in the direction sought with a large enough effect; inconclusive = small, poorly fitted or top-dose-only effect, or another doubt; inactive = no such curve, though single readings can be large; an effect the other way counts as inactive or inconclusive. Unless noted, % is set by controls: 0 for no effect and ±100 for the full control effect.

SMILES | HT1080 IDH1KD tx | TDP1 cell noCPT | 12-LOX inh | HT1080NT lethal | IL-1B inflam inh | TDP1 cell CPT
CCCOc1ccc(C(=O)CCN2CCN(C(=O)OCC)CC2)cc1 | ? | 5.17µM* | -21.1% | ? | 0.0 | 2.31µM*
Nc1nc(N)nc(-c2cc(F)ccc2O)n1 | -19.6% | ? | 3.6% | -17.5% | -99.2* | ?
CCN(CC)S(=O)(=O)c1ccc(N2CCCC2)c(NC(=O)Cc2ccc(OC)cc2)c1 | 14.1% | 20.6µM* | ? | 0.5% | -1.0 | ?
COC(=O)c1ccc2nc(C)cc(Nc3ccc(O)cc3)c2c1 | . | 14.6µM* | ? | . | . | 20.6µM*
COC1CCOC2(CCN(C(=O)Cc3ccccc3F)CC2)C1 (stereo unspecified) | . | . | 45.3% | . | . | .
Cc1ccc(S(=O)(=O)N(Cc2ccccc2)c2ccccc2C(=O)Nc2ccccc2C(=O)NCc2ccco2)cc1 | -5.4% | ? | 0.6% | 0.0% | -9.4 | 23.1µM*
C#CCN1CCC(C(=O)NCCN2CCCCC2)CC1 | . | . | -25.8% | . | . | .
COc1cccc(-c2nc(-c3ccccc3)nc(N3CCN(C)CC3)c2C#N)c1 | ? | ? | ? | ? | -61.3* | ?
COc1ccc([C@H]2N[C@]3(CCCN(CC4CCCCC4)C3=O)[C@H]3C(=O)N(Cc4ccccc4)C(=O)[C@@H]23)cc1 | 0.7% | 20.6µM* | ? | -2.7% | -7.0 | ?
COc1ccc(Cc2nc(N)nc(N)n2)cc1 | -0.1% | -0.7% | 496.3% | 1.0% | 11.9 | 0.8%
CCCc1c(C(=O)N/N=C/c2c[nH]c3ccccc23)nnn1-c1nonc1N | 2.0% | ? | 5.5% | -2.2% | 16.6 | ?
COc1ccc(F)cc1C(=O)C1CCCN(Cc2c[nH]c3ccccc23)C1 (stereo unspecified) | -30.0% | 4.61µM* | -15.9% | -28.2% | ? | 4.11µM*
CCC(CC)c1nnc(NC(=O)c2cccc(S(=O)(=O)N(C)c3cccc(Cl)c3)c2)s1 | . | . | 1.8% | . | . | .
CCN1C(=O)C2CC3(CCN(C(=O)c4cc(C)n(C)n4)CC3)CN2C1=O (stereo unspecified) | . | . | 42.9% | . | . | .
CC1CC(C)CN(C(=O)c2ccc(S(=O)(=O)N3CCCCC3)cc2)C1 (stereo unspecified) | -2.3% | -21.4% | -1.1% | -1.8% | -7.2 | -4.7%
COc1cc(C2c3c(oc4ccccc4c3=O)C(=O)N2c2ccc(C)cn2)ccc1O (stereo unspecified) | 10.3% | -11.8% | 326.2% | 12.9% | 42.6 | ?
O=C(CCc1ccccc1)Nc1ccc(Cl)cc1C(F)(F)F | . | . | 36.7% | . | . | .
COc1ccc(O)c(-c2nc(N)nc(N)n2)c1 | -9.6% | 18.4µM* | 6.3% | -12.6% | -97.7* | 16.4µM*
COc1cc(OC)cc(C(=O)NNC(=O)CCC(=O)c2cccs2)c1 | 23.8% | 4.5% | 11.5% | 6.5% | i | 0.7%
Cc1csc2nc(CCNS(=O)(=O)c3ccc4c(c3)OCCO4)cn12 | 7.9% | -13.9% | 17.7% | 0.0% | -13.9 | -8.7%
CCCCCn1c(-c2ccco2)nc2nc3ccccc3nc21 | -5.6% | ? | 35.5µM* | 1.3% | -15.9 | ?
COc1cccc(C(c2nnnn2Cc2ccco2)N2CCN(c3cccc(C)c3C)CC2)c1OC (stereo unspecified) | -12.1% | 25.9µM* | -19.7% | -7.6% | -2.0 | ?
COc1cc(NC(=O)c2ccccc2)c(OC)cc1NC(=O)Cc1ccc(Br)cc1 | -2.2% | ? | 17.5% | 1.3% | -17.0 | ?
COc1cc(CN(C(=O)c2ccccc2[N+](=O)[O-])c2ccccn2)cc(OC)c1OC | . | 14.6µM* | -12.4% | . | . | ?
CNCc1nc2ccccc2[nH]1 | 0.3% | 15.0% | -2.3% | 0.9% | 17.6 | -16.8%
SMILES | HT1080 IDH1KD tx | TDP1 cell noCPT | 12-LOX inh | HT1080NT lethal | IL-1B inflam inh | TDP1 cell CPT
Cn1cc(CC(=O)N2CCCc3ncc(C(=O)Nc4cccc(F)c4)cc32)c2ccccc21 | . | . | 11.4% | . | . | .
COc1ccc2c(-c3ccc(SC)cc3)c(-c3ccc(S(C)(=O)=O)cc3)sc2c1 | 5.5% | ? | -5.0% | 3.4% | -0.5 | ?
Cc1cc(=O)oc2cc(OC(C)C(=O)NCc3ccccn3)c(Cl)cc12 (stereo unspecified) | . | . | -1.8% | . | . | .
COc1cccc(CNC(=O)CCCn2c(=O)c3cccn3c3ccc(F)cc32)c1OC | . | 8.2µM* | 0.0% | . | . | 11.6µM*
Cc1ccc(Cn2nc(C)c(C(=O)NCC(c3cccs3)N3CCOCC3)c2Cl)cc1 (stereo unspecified) | -13.2% | 23.1µM* | -14.3% | 2.6% | 8.4 | 20.6µM*
O=C(CSc1nnc2ccccn12)N1CCN(Cc2ccccc2)CC1 | . | . | -24.1% | . | . | .
O=S(=O)(Nc1ccc(Br)cc1)c1cccc2cccnc12 | 15.8% | ? | 1.7% | -1.4% | -13.8 | -12.1%
COC(=O)C1=C(C)N(C)C(=NCc2ccccc2)NC1c1cccc(Cl)c1 (stereo unspecified) | . | . | -16.6% | . | . | .
Cc1cccc(C)c1NC(=O)C(c1ccccc1)n1c(=O)c(-c2ccccc2)nc2ccccc21 (stereo unspecified) | -16.2% | 16.4µM* | -9.2% | -16.3% | -23.8 | ?
CCN(CC)CCn1c2c(c(SCC(=O)Nc3ccc(C)c(F)c3)nc1=O)CCCC2 | -16.2% | ? | -13.0% | -6.8% | ? | ?
OC(c1ccc(F)cc1)c1nc(-c2cncnc2)cs1 (stereo unspecified) | 4.0% | -23.8% | 9.0% | 10.8% | -86.0* | ?
O=C(NCc1ccc2c(c1)OCO2)c1n[nH]c(=O)c2ccccc12 | -13.1% | ? | 6.0% | -19.8% | -2.8 | ?
NC(=O)C1CCN(CCCNC(=O)c2ccc3ccccc3n2)CC1 | . | . | -10.0% | . | . | .
COc1ccc(/C=N/NC(=O)c2ccc(COc3cccc4cccnc34)cc2)cc1O | -9.2% | 13µM* | -9.5% | -9.2% | -1.5 | ?
Cn1cc(CN2CCN3C(=O)N(Cc4ccc(F)cc4)C[C@H]3C2)cn1 | . | . | 8.8%[176 µM] | . | . | .
CN1c2cc(C(=O)NCc3nc4ccccc4n3C)ccc2C(=O)N2CCCCCC21 (stereo unspecified) | . | . | 27.2% | . | . | .

Screening data deposited in PubChem by National Center for Advancing Translational Sciences (NCATS).
